This is an account of results in PubChem BioAssay (EPA / NIEHS).

Assay [1] concerns the target human Matrix Metalloproteinase-9 (MMP9), MMP9 (gene 4318) (UniProt P14780). Put plainly: NVS_ENZ_hMMP9: NovaScreen (NVS) Enzymatic Assay for human Matrix Metalloproteinase-9 (MMP9) (AID 2283190).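 Note: cell-free recombinant MMP9 protease activity read by fluorescent substrate signal; active means inhibition seen as loss of fluorescence signal versus DMSO.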 The procedure, abridged:
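Screening concentration 25 uM, duplicate wells, then dose series for confirmation. Cell-free enzymatic reaction measured by fluorescence intensity 1 h post-dosing; decreased signal versus DMSO taken as activity.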

For assay [2], the target named is human Matrix Metalloproteinase-3 (MMP3), MMP3 (gene 4314) (UniProt P08254). The assay is described as follows: NVS_ENZ_hMMP3: NovaScreen (NVS) Enzymatic Assay for human Matrix Metalloproteinase-3 (MMP3) (AID 2283185). The procedure: NVS_ENZ_hMMP3 is a biochemical, single-readout assay that uses extracted gene-proteins in a cell-free assay. Measurements were taken 1 hour after chemical dosing in a 96-well plate.NVS_ENZ_hMMP3 is one of one assay component(s) measured or calculated from the NVS_ENZ_hMMP3 assay. It is designed to make measurements of enzyme activity, a form of enzyme reporter, as detected with fluorescence intensity signals by Fluorescence technology.Data from the assay component NVS_ENZ_hMMP3 was analyzed into 1 assay endpoint. This assay endpoint, NVS_ENZ_hMMP3, was analyzed in the positive analysis fitting direction relative to DMSO as the negative control and baseline of activity. […] Furthermore, this assay endpoint can be referred to as a primary readout, because this assay has produced multiple assay endpoints where this one serves a enzymatic activity function. […]
Chain of human Matrix Metalloproteinase-3 (MMP3), MMP3 (gene 4314) (P08254 whole entry, looked up): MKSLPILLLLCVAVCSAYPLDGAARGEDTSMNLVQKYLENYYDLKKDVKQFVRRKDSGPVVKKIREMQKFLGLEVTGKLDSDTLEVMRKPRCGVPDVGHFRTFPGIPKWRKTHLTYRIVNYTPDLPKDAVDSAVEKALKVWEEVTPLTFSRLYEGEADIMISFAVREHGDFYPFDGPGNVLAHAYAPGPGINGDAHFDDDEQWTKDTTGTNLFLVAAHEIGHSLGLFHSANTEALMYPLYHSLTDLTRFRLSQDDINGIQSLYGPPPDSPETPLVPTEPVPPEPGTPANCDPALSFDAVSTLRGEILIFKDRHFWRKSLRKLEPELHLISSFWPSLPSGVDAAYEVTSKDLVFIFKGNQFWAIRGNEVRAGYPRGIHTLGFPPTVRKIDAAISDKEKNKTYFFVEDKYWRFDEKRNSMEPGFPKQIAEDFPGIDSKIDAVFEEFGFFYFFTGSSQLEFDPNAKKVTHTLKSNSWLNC
Binding assays used specific radioligands (tritiated, iodinated) with non-radioactive competitive displacement ligands in agonist or antagonist protocols (as indicated) and various reference compounds and inhibitors to titrate specific binding to receptors and transporters. Most enzyme assays (CYPs, kinases, phosphatases, proteases, HDACs) used recombinant protein and specific substrates (fluorescence mostly, some colorimetric and radioactive) and inhibitors, followed by a biochemical separation of substrate and product. […]

In assay [3] the target is human Matrix Metalloproteinase-1 (MMP1), MMP1 (gene 4312) (UniProt P03956). Put plainly: NVS_ENZ_hMMP1: NovaScreen (NVS) Enzymatic Assay for human Matrix Metalloproteinase-1 (MMP1) (AID 2283181). The method in brief: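 Cell-free fluorescent substrate assay of human MMP1, read after 1 h. A single 25 uM duplicate screen was followed by concentration series to a maximum of 50 uM for actives meeting threshold; inhibition analysed against DMSO baseline.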
Chain of human Matrix Metalloproteinase-1 (MMP1), MMP1 (gene 4312) (P03956 whole entry, looked up): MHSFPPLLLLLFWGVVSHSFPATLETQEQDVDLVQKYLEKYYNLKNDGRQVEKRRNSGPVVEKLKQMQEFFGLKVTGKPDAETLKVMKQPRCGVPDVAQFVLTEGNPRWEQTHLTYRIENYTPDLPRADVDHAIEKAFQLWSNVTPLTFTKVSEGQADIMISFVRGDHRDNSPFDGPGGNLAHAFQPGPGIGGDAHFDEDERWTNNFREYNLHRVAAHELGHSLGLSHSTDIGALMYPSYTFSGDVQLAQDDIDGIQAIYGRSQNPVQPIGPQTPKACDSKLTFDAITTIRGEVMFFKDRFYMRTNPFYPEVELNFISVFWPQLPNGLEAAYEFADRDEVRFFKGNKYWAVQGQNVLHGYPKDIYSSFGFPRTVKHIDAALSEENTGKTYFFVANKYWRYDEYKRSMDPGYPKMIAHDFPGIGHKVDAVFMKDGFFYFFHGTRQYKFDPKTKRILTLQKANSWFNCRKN

Assay [4] concerns the target human Matrix Metalloproteinase-7 (MMP7), MMP7 (gene 4316) (UniProt P09237). Put plainly: NVS_ENZ_hMMP7: NovaScreen (NVS) Enzymatic Assay for human Matrix Metalloproteinase-7 (MMP7) (AID 2283183). The procedure, abridged: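 Compounds first tested at 25 uM in duplicate, then at up to 50 uM in concentration series if active. Protease activity measured by fluorescence intensity 1 h after dosing, with fitting relative to DMSO.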

Assay [5] has as its target human Matrix Metalloproteinase-2 (MMP2), MMP2 (gene 4313) (UniProt P08253). The assay is described as follows: NVS_ENZ_hMMP2: NovaScreen (NVS) Enzymatic Assay for human Matrix Metalloproteinase-2 (MMP2) (AID 2283184). The method in brief: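 Compounds first screened in duplicate at a single 25 uM, with actives followed up in concentration series. Recombinant human MMP2 cleaves a fluorogenic substrate; fluorescence taken at 1 h, inhibition fitted relative to DMSO.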

The target in assay [6] is human NIMA (Never In Mitosis Gene A)-Related Kinase 2 (NEK2), NEK2 (gene 4751) (UniProt P51955). The assay is described as follows: NVS_ENZ_hNEK2: NovaScreen (NVS) Enzymatic Assay for human NIMA (Never In Mitosis Gene A)-Related Kinase 2 (NEK2) (AID 2283188). The method in brief: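 Compounds were first screened in duplicate at 25 uM, with actives followed up in concentration series. Recombinant NEK2 activity, cell-free, was read 1 h after dosing by fluorescence intensity after mobility-shift separation. Signal loss was scored against DMSO.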

Assay [7] concerns the target Collagenase 3 (Homo sapiens) (UniProt P45452). Put plainly: NVS_ENZ_hMMP13: NovaScreen (NVS) Enzymatic Assay for human Matrix Metalloproteinase-13 (MMP13) (AID 2283182). The procedure, abridged:
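Recombinant MMP13 cleaving fluorescent substrate, cell-free, measured 1 h after dosing. Primary duplicate screen at 25 uM; actives tested in concentration-response up to 50 uM; loss of signal relative to DMSO.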

In assay [8] the target is human MET Proto-Oncogene, Receptor Tyrosine Kinase (MET), MET (gene 4233) (UniProt P08581). Put plainly: NVS_ENZ_hMet: NovaScreen (NVS) Enzymatic Assay for human MET Proto-Oncogene, Receptor Tyrosine Kinase (MET) (AID 2283180). The procedure: NVS_ENZ_hMet is a biochemical, single-readout assay that uses extracted gene-proteins in a cell-free assay. Measurements were taken 1 hour after chemical dosing in a 384-well plate.NVS_ENZ_hMet is one of one assay component(s) measured or calculated from the NVS_ENZ_hMet assay. It is designed to make measurements of enzyme activity, a form of enzyme reporter, as detected with fluorescence intensity signals by Fluorescence and electrophoretic mobility shift technology.Data from the assay component NVS_ENZ_hMet was analyzed into 1 assay endpoint. This assay endpoint, NVS_ENZ_hMet, was analyzed in the positive analysis fitting direction relative to DMSO as the negative control and baseline of activity. Using a type of enzyme reporter, loss-of-signal activity can be used to understand changes in the enzymatic activity as they relate to the gene MET. Furthermore, this assay endpoint can be referred to as a primary readout, because this assay has produced multiple assay endpoints where this one serves a enzymatic activity function. To generalize the intended target to other relatable targets, this assay endpoint is annotated to the kinase intended target family, where the subfamily is receptor tyrosine kinase. […]
Chain of human MET Proto-Oncogene, Receptor Tyrosine Kinase (MET), MET (gene 4233) (P08581 whole entry, looked up): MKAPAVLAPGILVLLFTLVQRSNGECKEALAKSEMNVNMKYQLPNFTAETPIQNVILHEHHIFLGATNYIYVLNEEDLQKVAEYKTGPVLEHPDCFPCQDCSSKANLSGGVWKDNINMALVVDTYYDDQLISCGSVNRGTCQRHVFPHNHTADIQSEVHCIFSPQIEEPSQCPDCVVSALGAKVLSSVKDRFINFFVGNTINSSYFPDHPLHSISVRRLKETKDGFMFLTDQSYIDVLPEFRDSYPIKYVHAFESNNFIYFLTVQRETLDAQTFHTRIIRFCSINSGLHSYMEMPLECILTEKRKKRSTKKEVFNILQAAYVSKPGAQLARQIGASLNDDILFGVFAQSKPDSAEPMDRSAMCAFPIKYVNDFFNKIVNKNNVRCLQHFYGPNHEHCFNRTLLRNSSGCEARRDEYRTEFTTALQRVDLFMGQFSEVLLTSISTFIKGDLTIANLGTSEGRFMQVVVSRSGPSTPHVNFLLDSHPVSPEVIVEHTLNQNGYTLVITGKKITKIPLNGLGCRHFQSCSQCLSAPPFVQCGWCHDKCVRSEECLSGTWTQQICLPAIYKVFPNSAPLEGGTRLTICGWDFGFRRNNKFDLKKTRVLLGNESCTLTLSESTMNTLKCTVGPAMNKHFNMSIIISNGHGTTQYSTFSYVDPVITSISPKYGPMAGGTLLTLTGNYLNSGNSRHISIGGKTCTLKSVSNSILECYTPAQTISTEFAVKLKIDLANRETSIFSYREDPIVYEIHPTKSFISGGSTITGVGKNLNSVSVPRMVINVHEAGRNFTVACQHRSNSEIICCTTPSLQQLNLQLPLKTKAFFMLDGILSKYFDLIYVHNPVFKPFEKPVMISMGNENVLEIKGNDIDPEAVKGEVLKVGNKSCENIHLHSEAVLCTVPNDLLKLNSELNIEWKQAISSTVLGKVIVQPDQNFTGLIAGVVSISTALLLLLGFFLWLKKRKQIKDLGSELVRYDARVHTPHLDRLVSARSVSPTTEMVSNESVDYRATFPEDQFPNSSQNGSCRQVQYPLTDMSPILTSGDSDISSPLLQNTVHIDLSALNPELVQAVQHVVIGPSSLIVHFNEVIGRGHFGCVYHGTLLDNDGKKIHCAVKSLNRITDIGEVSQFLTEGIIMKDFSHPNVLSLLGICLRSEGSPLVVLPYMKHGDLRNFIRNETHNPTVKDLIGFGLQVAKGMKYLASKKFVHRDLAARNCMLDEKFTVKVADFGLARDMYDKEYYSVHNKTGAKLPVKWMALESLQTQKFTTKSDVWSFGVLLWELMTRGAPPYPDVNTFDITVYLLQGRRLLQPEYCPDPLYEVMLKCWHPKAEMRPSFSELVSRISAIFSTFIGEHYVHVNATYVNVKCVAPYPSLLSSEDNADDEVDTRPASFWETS

The target in assay [9] is human p21 Activated Kinase 4 (PAK4), PAK4 (gene 10298) (UniProt O96013). The assay is described as follows: NVS_ENZ_hPAK4: NovaScreen (NVS) Enzymatic Assay for human p21 Activated Kinase 4 (PAK4) (AID 2283189). The procedure, abridged: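 Extracted PAK4 enzyme activity read by fluorescence with mobility-shift separation 1 h after chemical addition. Duplicate single-concentration screen at 25 uM, DMSO as negative control.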

For assay [10], the target named is human Phosphodiesterase 4A1 (PDE4A1), PDE4A (gene 5141) (UniProt P27815). Put plainly: NVS_ENZ_hPDE4A1: NovaScreen (NVS) Enzymatic Assay for human Phosphodiesterase 4A1 (PDE4A1) (AID 2283191). The procedure, abridged: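 Fluorescent substrate turnover by recombinant PDE4A1 read after 1 h by mobility-shift separation. Primary duplicate screen at 25 uM; hits retested in concentration series with a 50 uM maximum, relative to DMSO.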
Chain of human Phosphodiesterase 4A1 (PDE4A1), PDE4A (gene 5141) (P27815 whole entry, looked up): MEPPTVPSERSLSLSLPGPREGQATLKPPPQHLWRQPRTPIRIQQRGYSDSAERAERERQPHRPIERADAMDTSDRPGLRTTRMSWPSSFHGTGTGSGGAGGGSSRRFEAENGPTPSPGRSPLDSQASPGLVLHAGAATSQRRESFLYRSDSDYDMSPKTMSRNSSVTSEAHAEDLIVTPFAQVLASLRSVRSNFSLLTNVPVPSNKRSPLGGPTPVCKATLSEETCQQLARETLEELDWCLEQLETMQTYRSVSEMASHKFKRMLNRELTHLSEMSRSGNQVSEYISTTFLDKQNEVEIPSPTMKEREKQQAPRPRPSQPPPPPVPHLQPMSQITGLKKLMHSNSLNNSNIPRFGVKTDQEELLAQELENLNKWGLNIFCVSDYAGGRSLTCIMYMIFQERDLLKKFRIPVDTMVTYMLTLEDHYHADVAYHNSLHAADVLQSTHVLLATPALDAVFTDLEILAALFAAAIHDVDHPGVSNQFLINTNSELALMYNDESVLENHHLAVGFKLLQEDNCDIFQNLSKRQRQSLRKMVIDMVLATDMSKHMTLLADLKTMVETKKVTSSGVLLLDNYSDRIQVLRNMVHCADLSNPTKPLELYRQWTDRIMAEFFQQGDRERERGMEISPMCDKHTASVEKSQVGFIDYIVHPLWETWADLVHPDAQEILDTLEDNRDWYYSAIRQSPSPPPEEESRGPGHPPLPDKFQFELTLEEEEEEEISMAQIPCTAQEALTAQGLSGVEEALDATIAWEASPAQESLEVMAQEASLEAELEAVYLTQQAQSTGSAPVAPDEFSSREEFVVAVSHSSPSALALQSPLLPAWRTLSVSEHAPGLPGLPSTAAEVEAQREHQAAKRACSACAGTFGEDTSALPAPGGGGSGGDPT

Structures are written as SMILES. Results filed as inconclusive are left out. The source made the active and inactive calls. Rule for the calls: active = hit-call score of the fitted dose curve at least 0.9, where 1 is the maximum; inconclusive = response in the unintended direction; inactive = score below 0.9.

Chain of human Matrix Metalloproteinase-2 (MMP2), MMP2 (gene 4313) (P08253 whole entry, looked up): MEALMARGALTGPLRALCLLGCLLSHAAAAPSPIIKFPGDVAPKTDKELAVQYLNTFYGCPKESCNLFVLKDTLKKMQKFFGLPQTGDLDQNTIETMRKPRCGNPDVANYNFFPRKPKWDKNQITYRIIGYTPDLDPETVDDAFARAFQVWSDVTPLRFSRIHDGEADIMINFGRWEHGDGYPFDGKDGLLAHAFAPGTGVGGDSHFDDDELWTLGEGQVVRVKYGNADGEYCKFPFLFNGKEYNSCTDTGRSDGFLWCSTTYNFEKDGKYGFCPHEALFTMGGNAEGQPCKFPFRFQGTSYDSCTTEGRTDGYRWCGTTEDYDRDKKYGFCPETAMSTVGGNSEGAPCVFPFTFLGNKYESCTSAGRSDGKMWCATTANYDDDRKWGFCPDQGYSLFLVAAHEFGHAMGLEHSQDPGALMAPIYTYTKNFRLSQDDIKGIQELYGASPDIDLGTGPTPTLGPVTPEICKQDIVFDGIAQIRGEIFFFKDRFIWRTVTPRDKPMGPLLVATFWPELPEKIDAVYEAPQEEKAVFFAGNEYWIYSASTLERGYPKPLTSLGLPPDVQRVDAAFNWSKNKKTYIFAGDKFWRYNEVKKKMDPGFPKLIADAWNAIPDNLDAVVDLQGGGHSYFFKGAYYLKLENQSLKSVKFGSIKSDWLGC
Chain of human Matrix Metalloproteinase-9 (MMP9), MMP9 (gene 4318) (P14780 whole entry, looked up): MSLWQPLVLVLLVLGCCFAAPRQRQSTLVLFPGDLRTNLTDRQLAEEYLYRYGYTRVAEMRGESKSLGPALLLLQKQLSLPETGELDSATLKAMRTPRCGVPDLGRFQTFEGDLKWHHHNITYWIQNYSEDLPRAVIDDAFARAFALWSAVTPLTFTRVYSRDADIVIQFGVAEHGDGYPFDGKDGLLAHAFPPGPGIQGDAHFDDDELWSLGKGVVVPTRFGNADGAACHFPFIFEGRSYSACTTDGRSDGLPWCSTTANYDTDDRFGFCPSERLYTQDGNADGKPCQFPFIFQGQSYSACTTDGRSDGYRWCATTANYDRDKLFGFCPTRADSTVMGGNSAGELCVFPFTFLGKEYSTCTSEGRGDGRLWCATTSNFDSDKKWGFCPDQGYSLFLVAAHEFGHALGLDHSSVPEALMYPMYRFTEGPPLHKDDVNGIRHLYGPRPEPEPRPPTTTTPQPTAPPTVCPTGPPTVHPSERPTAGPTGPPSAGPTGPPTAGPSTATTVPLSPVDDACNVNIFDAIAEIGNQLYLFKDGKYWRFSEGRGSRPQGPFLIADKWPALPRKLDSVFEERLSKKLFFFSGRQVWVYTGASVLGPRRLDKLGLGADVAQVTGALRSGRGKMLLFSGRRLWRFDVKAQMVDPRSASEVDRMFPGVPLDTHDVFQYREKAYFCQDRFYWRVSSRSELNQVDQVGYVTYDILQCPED
Chain of human Matrix Metalloproteinase-7 (MMP7), MMP7 (gene 4316) (P09237 whole entry, looked up): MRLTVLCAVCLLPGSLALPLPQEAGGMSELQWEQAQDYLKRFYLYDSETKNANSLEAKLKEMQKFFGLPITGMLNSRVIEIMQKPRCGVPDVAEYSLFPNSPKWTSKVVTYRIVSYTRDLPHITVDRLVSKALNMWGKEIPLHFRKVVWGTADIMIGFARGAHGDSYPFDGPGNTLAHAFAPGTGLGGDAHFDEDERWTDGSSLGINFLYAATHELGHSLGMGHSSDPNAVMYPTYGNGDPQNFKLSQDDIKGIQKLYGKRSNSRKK

On to `Cc1c([N+](=O)[O-])cc2c(c1[N+](=O)[O-])C(C)(C)CC2(C)C`, for which the AC50 in assay [1] is 7.49 µM (active).
Turning to `O=[N+]([O-])c1ccccc1`, the result in assay [2] was inactive.
For `CCCN(CCC)c1c([N+](=O)[O-])cc(C(C)C)cc1[N+](=O)[O-]`, in assay [3], the AC50 was 8.62 µM (active).
For the compound `O=P(OCC(Br)CBr)(OCC(Br)CBr)OCC(Br)CBr` (stereo unspecified), in assay [1], the half-maximal activity concentration (AC50) is 4.32 µM (active).
Turning to `CCCCN(CCCC)N=O`, the call in assay [4] was inactive.
In the case of `CCOc1ccc(C(C)(C)COCc2cccc(Oc3ccccc3)c2)cc1`, the call in assay [4] and in [6] was inactive. Moreover, the AC50 in assay [5] was 36 µM (active).
For `CCCCC(CC)COP(=O)(Oc1ccccc1)Oc1ccccc1` (stereo unspecified), the concentration at half-maximal activity (AC50) in assay [1] is 2.08 µM (active).
Take `CC(Cc1ccc(OCC(=O)O)cc1)NCC(O)c1csc(C(F)(F)F)n1` (stereo unspecified): the outcome in assay [7] and in [1] was inactive. For the same compound, the concentration at half-maximal activity (AC50) in assay [5] is 2.3 µM (active).
With `c1nc[nH]n1`, the compound was classed as inactive in assay [5].
On to `CCOP(=S)(OCC)SCSCC`, for which the compound was called inactive in assay [4] and in [5].
For `Cc1ccc(O)cc1C`, the concentration at half-maximal activity (AC50) in assay [3] is 4.79 µM (active).
For `CCC1(c2ccccc2)C(=O)N=C(O)NC1=O` (stereo unspecified), the AC50 in assay [5] was 15.4 µM (active). Besides, the call in [1] was inactive.
Turning to `Nc1ccc(Cl)cc1`, the compound was called inactive in assay [1].
As for `CCN(CC)c1ccccc1`, in assay [7], the call was inactive.
For the compound `CC(C)(C)OOC(C)(C)C`, the result in [8] and in assay [9] was inactive.
Regarding `CSC(C)(C)C=NO`, the compound was classed as inactive in [4] and in [10]. For the same compound, the AC50 in assay [5] is 7.52 µM (active).
For `COP(=O)(O)OC`, the AC50 in assay [1] was 9.97 µM (active).
